In assay [1] the test system is Plasmodium falciparum Sir2 (PF13_0152, Sir2A). Put plainly: Plasmodium falciparum Sir2A binding compounds – biochemical, small-molecule microarray, 635 nm fluorescence, primary screen (AID 1098).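 Note: score merges spot fluorescence intensity with its signal-to-noise ratio.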 The conditions noted are these: fluorescence 635 nm, higher = more signal.
The nature of assay [2]: probe aDKK1 binding to arrayed compounds – biochemical, biotinylated probe, 635/667 nm fluorescence, primary screen (AID 1099).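 Note: score merges 667nm spot fluorescence with signal to noise across triplicate slides.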 The conditions noted are these: small-molecule microarray, higher = more signal.
Assay [3] can be described thus: probe aCHRDL2 binding to arrayed compounds – biochemical, biotinylated probe, 635/667 nm fluorescence, primary screen (AID 1100). The conditions noted are these: small-molecule microarray, higher = more signal.
Assay [4] in a line: change in splice reporter luminescence, either direction, cell-based, HEK293, spliceosome inhibition project, primary screen (AID 1101).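 Note: HEK293 cells carrying a splicing-competent luciferase reporter gene; test concentration not given here.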 To be noted: HEK293 splicing luciferase reporter, 24 h, higher = more signal, called active from +8 up or from −8 down. (A reporter such as luciferase makes a cellular process visible.)
Assay [5] deals with Fibroblast growth factor 10 (Homo sapiens) (UniProt O15520). Kind of assay: compounds binding fibroblast growth factor 10 – biochemical, small-molecule microarray, 635 nm fluorescence, primary screen (AID 1102). To be noted: FGF10 binding, fluorescence 635 nm, higher = more signal.
The subject of assay [6] is glycogen synthase kinase-3 (GSK3A per assay name; protocol says GSK3B). Put plainly: compounds binding glycogen synthase kinase-3 – biochemical, small-molecule microarray, 635 nm fluorescence, GSK3A, primary screen (AID 1103). Note: the record names both GSK3A and GSK3B. The conditions noted are these: fluorescence 635 nm, higher = more signal.
For assay [7], the target named is Epidermal growth factor receptor (Homo sapiens) (UniProt P00533). Put plainly: compounds binding epidermal growth factor receptor – biochemical, small-molecule microarray, 635 nm fluorescence, primary screen (AID 1104).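 Note: score merges 667 nm emission intensity with spot signal to noise over triplicate slides.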 The conditions noted are these: EGFR binding, higher = more signal.
Assay [8] has as its target Follistatin-related protein 3 (Homo sapiens) (UniProt O95633). Kind of assay: compounds binding follistatin-related protein 3 – biochemical, small-molecule microarray, 635 nm fluorescence, primary screen (AID 1105).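 Note: score merges emission near 667 nm and signal to noise per printed spot across three slides.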 To be noted: FSTL3 binding, higher = more signal.
Assay [9] concerns the target Dickkopf-related protein 1 (Homo sapiens) (UniProt O94907). Kind of assay: small molecules binding DKK1 protein – biochemical, small-molecule microarray, 635 nm fluorescence scan, primary screen (AID 1106).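 Note: score merges emission near 667 nm with signal to noise over three replicate slides.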 The conditions noted are these: higher = more signal.
For assay [10], the system named is Inhibin beta A chain (activin A). Kind of assay: small molecules binding activin A – biochemical, small-molecule microarray, 635 nm fluorescence scan, primary screen (AID 1107).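 Note: mouse activin A protein probed at 4.33 µg/mL on printed slides; score merges bound-protein fluorescence near 667 nm with spot signal-to-noise.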 The conditions noted are these: INHBA, higher = more signal.
The subject of assay [11] is Human papillomavirus type 1a protein E7 (residues 44-93). Put plainly: small molecules binding HPV E7 44-93 – biochemical, small-molecule microarray, residues 44-93, 635 nm fluorescence, primary screen (AID 1108).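 Note: E7 fragment applied at 1 µg/mL in TBST for 1 h at 4 C; score combines spot fluorescence with its signal to noise ratio.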 To be noted: fluorescence 635 nm, higher = more signal.
A short description of assay [12]: hepatitis C replication reporter changes, two-sided – Huh7 cells, luciferase reporter, HCV replication inhibitor project, primary screen (AID 1109).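 Note: huh7 hepatoma cells harbouring a luciferase neomycin HCV replicon reporter; luciferase luminescence as measure of HCV replicon replication; test concentration not given here.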 The conditions noted are these: Huh7 HCV replicon luciferase reporter, 48 h; higher = more signal.
The target of assay [13] is Left-right determination factor 2 (Homo sapiens) (UniProt O00292). Put plainly: small molecules binding LEFTY2 protein – biochemical, small-molecule microarray, 635 nm fluorescence scan, primary screen (AID 1110). The conditions noted are these: higher = more signal.
Assay [14] addresses Calmodulin-1 (Homo sapiens) (UniProt P0DP23). Put plainly: small molecules binding calmodulin-1 with EGTA – biochemical, small-molecule microarray, Cy5-labelled CALM1, profiling panel (AID 1111).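 Note: labelled calmodulin applied in Tris saline Tween buffer holding calcium plus EGTA and DTT.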 The conditions noted are these: Cy5-CALM1 binding fluorescence, higher = more signal.
Assay [15] shares this target. Kind of assay: small molecules binding Ca-loaded calmodulin-1 – biochemical, small-molecule microarray, Cy5-labelled CALM1, plus calcium, artefact control for SMM control-protein annotation, profiling panel (AID 1112).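 Note: score merges spot fluorescence with signal to noise from triplicate slides.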 To be noted: Cy5-CALM1 binding fluorescence, higher = more signal.
Assay [16] in a line: probe aWnt5a binding to arrayed compounds – biochemical, biotinylated probe, 635/667 nm fluorescence, primary screen (AID 1113).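 Note: score merges 667 nm fluorescence intensity with signal-to-noise per printed feature.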 To be noted: small-molecule microarray, higher = more signal.
Assay [17] can be described thus: probe aShh binding to arrayed compounds – biochemical, biotinylated probe, 635/667 nm fluorescence, primary screen (AID 1114).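 Note: probe is biotin-labelled aShh protein from a stem cell growth factor screen; measures binding of labelled protein to compounds printed on the slide; score merges feature fluorescence at 667 nm with signal-to-noise.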 To be noted: small-molecule microarray, higher = more signal.
A short description of assay [18]: probe aNog binding to arrayed compounds – biochemical, biotinylated probe, 635/667 nm fluorescence, primary screen (AID 1115).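 Note: probe is biotinylated aNog protein used at 0.15 µg/mL for 1 h at 4 C; z-score combines 667 nm fluorescence of each spot with its signal to noise.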 The conditions noted are these: small-molecule microarray, higher = more signal.
Assay [19] concerns the target Torsin-1A-interacting protein 1 (Homo sapiens) (UniProt Q5JTV8). Kind of assay: compound microarray binding of lysate hLAP1 – cell lysate, small-molecule microarray, COS7 lysate, 635/667 nm fluorescence, primary screen (AID 1116). To be noted: 635 nm fluorescence, higher = more signal.
Assay [20] addresses Alpha-bungarotoxin (Bungarus multicinctus) (UniProt P60615). Kind of assay: compounds binding labelled alpha-BTX control protein – biochemical, small-molecule microarray, Alexa647 label, 635/667 nm fluorescence, artefact control for SMM control protein annotation, profiling panel (AID 1117). To be noted: alpha-BTX-A647 binding fluorescence, higher = more signal.

The source made the active and inactive calls.

Epidermal growth factor receptor (Homo sapiens), sequence (P00533 whole entry, looked up): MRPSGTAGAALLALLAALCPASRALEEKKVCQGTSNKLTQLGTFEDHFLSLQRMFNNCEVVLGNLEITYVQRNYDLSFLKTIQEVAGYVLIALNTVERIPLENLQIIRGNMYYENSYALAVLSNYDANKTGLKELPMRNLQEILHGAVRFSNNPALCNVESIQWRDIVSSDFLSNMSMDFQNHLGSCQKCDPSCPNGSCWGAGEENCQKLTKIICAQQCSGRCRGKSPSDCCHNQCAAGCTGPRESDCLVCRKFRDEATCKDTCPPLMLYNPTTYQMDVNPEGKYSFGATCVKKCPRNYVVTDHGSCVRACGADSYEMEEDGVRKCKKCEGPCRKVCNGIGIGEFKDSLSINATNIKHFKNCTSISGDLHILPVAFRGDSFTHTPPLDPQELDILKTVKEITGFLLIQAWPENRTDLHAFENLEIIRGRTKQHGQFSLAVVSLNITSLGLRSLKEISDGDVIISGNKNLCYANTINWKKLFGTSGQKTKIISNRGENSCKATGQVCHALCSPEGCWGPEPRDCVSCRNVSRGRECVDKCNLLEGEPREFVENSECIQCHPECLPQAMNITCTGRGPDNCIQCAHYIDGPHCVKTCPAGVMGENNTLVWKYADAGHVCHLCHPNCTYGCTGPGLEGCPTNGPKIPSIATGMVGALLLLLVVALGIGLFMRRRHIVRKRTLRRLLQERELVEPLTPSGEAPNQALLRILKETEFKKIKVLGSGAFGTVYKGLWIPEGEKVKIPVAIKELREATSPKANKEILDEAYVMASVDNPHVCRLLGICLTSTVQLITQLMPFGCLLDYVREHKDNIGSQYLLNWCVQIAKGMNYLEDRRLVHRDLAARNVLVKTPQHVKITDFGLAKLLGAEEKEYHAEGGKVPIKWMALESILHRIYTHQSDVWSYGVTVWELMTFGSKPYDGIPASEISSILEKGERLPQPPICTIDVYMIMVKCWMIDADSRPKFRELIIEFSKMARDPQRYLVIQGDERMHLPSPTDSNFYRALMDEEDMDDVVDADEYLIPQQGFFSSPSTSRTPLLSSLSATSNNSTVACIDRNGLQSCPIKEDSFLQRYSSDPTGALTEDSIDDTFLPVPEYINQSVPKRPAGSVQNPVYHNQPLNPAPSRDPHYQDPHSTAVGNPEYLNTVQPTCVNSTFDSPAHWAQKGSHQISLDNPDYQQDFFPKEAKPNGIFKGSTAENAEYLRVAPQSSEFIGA
Left-right determination factor 2 (Homo sapiens), sequence (O00292 whole entry, looked up): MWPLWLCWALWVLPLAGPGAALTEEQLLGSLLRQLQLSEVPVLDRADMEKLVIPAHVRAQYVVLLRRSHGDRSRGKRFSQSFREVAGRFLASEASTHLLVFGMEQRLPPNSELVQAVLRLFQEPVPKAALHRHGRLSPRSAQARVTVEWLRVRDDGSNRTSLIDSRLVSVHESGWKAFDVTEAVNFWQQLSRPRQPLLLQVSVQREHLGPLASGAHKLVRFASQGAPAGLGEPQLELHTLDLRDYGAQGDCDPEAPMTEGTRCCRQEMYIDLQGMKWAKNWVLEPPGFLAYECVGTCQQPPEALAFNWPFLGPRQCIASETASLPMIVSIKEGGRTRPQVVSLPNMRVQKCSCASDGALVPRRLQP
Fibroblast growth factor 10 (Homo sapiens), sequence (O15520 whole entry, looked up): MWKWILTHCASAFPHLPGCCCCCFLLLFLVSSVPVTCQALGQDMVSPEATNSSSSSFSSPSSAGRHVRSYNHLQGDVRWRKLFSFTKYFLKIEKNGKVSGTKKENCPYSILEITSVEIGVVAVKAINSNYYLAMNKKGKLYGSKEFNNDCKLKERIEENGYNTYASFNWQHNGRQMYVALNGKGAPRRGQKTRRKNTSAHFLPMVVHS
Alpha-bungarotoxin (Bungarus multicinctus), sequence (P60615 whole entry, looked up): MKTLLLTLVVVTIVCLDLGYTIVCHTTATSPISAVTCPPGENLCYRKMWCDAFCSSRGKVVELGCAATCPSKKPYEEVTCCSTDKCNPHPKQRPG
Torsin-1A-interacting protein 1 (Homo sapiens), sequence (Q5JTV8 whole entry, looked up): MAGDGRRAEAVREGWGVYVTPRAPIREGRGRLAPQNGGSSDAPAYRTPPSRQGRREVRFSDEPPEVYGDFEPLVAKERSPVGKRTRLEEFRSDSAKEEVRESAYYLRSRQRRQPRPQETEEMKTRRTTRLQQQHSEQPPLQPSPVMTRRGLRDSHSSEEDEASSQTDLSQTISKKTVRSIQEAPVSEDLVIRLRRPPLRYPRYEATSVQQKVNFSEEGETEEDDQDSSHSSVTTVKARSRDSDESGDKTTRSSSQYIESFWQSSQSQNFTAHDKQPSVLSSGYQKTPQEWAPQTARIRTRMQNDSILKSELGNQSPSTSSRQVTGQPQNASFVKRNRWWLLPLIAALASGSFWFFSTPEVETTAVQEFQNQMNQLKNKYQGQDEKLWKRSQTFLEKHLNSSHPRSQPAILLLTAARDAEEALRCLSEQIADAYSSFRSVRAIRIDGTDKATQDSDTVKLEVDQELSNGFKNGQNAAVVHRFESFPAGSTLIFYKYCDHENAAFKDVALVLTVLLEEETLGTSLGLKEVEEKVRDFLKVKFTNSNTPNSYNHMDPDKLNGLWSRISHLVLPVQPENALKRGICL
Follistatin-related protein 3 (Homo sapiens), sequence (O95633 whole entry, looked up): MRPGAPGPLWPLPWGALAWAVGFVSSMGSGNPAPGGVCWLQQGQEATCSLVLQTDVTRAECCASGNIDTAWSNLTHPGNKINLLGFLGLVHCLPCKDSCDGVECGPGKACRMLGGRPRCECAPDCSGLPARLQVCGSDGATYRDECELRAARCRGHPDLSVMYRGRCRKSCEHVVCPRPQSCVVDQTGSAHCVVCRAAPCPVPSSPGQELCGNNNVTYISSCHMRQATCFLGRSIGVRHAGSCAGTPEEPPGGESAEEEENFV
Dickkopf-related protein 1 (Homo sapiens), sequence (O94907 whole entry, looked up): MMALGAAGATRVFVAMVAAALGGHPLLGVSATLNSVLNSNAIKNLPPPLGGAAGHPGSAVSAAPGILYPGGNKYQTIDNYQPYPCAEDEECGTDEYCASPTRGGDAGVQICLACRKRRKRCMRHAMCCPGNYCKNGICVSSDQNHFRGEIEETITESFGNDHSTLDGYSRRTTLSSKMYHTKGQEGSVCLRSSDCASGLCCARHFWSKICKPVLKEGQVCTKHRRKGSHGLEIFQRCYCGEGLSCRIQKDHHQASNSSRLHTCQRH

`O=C(NCC(O)CO)[C@@]1(CCS(=O)(=O)c2ccccc2)N=C(c2ccc(OCCCO)cc2)O[C@H]1c1ccccc1` (stereo not given in full): the composite z-score in [1] is 1.11; in [2] it was 1.27; in [3] it was 0.985; in assay [5], 0.303; in assay [6], 0.235; in assay [7], -0.928. The composite z-score in [8] was -0.555; in [9] it was -1.1; in assay [10] it was 0.801; in assay [11], 1.47; in assay [13] it was -1.15; in assay [14], 1.51. Besides, the composite z-score was 1.14 in assay [15]; 0.0676 in assay [16]; 0.181 in assay [17]; 0.0574 in assay [18]; 2.55 in [19]; 3.32 in [20]. Further, the z-score in assay [4] is -0.809 (inactive); in assay [12], 0.0294.

Consider `CC(C)C[C@@H]1NC(=O)[C@@]23C(=O)N[C@@H](Cc4ccccc4)C2[C@H](C)[C@@]2(C)O[C@H]2C3/C=C/C/C=C\CNC(=O)CNC1=O` (stereo not given in full), for which the composite z-score was 1.19 in [1]; -0.268 in assay [2]; -0.51 in [3]; 0.452 in [5]; 0.202 in assay [6]; 0.127 in assay [7]. Further, the composite z-score was 0.768 in [8]; 0.268 in assay [9]; 1.4 in [10]; 0.346 in [11]; 0.259 in [13]; -0.535 in assay [14]. Further, the composite z-score was -0.963 in [15]; -0.0478 in [16]; -0.138 in [17]; -0.125 in [18]; 0.189 in [19]; 0.49 in assay [20]. The z-score was 0.103 (inactive) in assay [4] and 0.349 in [12].

In the case of `COCCn1c(C(=O)N(C)C)cc2c1C[C@H]1CN(C(=O)c3ccccc3)[C@@](Cc3ccc(OC)cc3)(C(=O)OC)[C@@H]21`, the composite z-score in assay [1] was determined as 0.816; in assay [2], 0.785; in [3] it was 1.34; in assay [5], 0.26; in assay [6], 0.22; in assay [7] it was 0.0351. The composite z-score in [8] was 0.324; in [9], -0.745; in [10], 1.21; in assay [11] it was 1.38; in [13] it was 0.0756; in assay [14], 0.572. The composite z-score came to 0.25 in assay [15]; 0.0431 in assay [16]; 0.204 in [17]; 0.919 in assay [18]; 0.357 in assay [19]; 0.0924 in [20]. In addition, the values for the z-score in assay [4] and in assay [12] were -0.346 (inactive) and -1.27, respectively.

Take `O=C1O[C@@H](c2ccccc2)[C@@H](c2ccccc2)N2[C@@H](c3ccc(OCCO)cc3)[C@]3(C(=O)Nc4ccc(C#CC5(O)CCCCCC5)cc43)[C@@H](C(=O)Nc3nc4ccccc4s3)[C@H]12`: the composite z-score worked out at 0.943 in assay [1]; 0.552 in assay [2]; 0.662 in assay [3]; 1.39 in assay [5]; 1.31 in assay [6]; 0.533 in assay [7]. Also, the composite z-score in assay [8] was found to be 1.38; in [9] it was 0.553; in assay [10], 0.541; in [11], 1.44; in assay [13] it was 0.755; in assay [14], 1.6. The composite z-score in [15] came out at 0.646; in [16] it was 0.0775; in [17] it was 0.156; in assay [18], 0.516; in assay [19] it was 1.34; in assay [20], 1.41. The figures for the z-score in [4] and in [12] were -0.102 (inactive) and -2.29, respectively.

Take `O=C1C2C=CC(C(O)c3cccs3)N(Nc3ccc([N+](=O)[O-])cc3)C2C(=O)N1c1ccccc1` (stereo not given): the composite z-score was 0.672 in [1]; 0.352 in assay [2]; 0.25 in assay [3]; 0.534 in assay [5]; 0.684 in assay [6]; 0.346 in [7]. In addition, the composite z-score in [8] turned out to be 0.393; in assay [9], 0.21; in [10], 0.796; in assay [11] it was 0.759; in assay [13], 0.318; in assay [14] it was 0.439. Further, the composite z-score is 0.123 in assay [15]; -0.0179 in assay [16]; 0.0684 in assay [17]; 0.668 in [18]; 1.01 in assay [19]; 0.69 in [20]. The z-score in assay [4] was 1.15 (inactive); in assay [12], -0.6.

Regarding `O=C(NC1CC1)[C@@H]1c2ccccc2C(=O)N(Cc2cc(C(F)(F)F)cc(C(F)(F)F)c2)[C@H]1c1ccc(CO)cc1`, the composite z-score is 0.965 in assay [1]; -0.534 in [2]; -0.47 in assay [3]; 0.105 in assay [5]; -0.436 in [6]; -0.675 in [7]. For the same compound, the composite z-score in [8] is 0.075; in assay [9], -0.835; in [10], -0.547; in assay [11], 1.35; in [13], -0.876; in [14], 0.146. The composite z-score was -0.366 in [15]; -0.0203 in assay [16]; -0.517 in assay [17]; 0.431 in assay [18]; -0.0446 in [19]; 0.955 in [20]. Also, the figures for the z-score in [4] and in assay [12] were -0.261 (inactive) and -1.02, respectively.
